MCL1 BIM primary = inhibitors of MCL1 binding to BIM-BH3, primary screen, biochemical, fluorescence polarization; Induced myeloid leukemia cell differentiation protein Mcl-1 (Homo sapiens), Q07820; GST-MCL1 / FITC-Bim-BH3 fluorescence polarization; inhibition, % at 10.9 µM; 0.68% of 320,000 active;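 active = inhibition above the mean inhibition of all tested compounds plus 3 SD, set per campaign, cut at about 40% in these data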;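 note: higher means more loss of mP so more displacement of Bim peptide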
14-3-3 Bad PPI = inhibitors of 14-3-3 zeta/Bad binding, primary screen, biochemical, TR-FRET, bovine 14-3-3 zeta | 14-3-3 protein zeta/delta (Bos taurus), P63103 | TR-FRET 14-3-3zeta/Dy647-pBad peptide displacement, 1 h | inhibition, % at 21.7 µM | 0.71% of 220,000 active | AID 781, 2007;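 active = inhibition above about 70%, limit read from the data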
Mcl1 Noxa PPI = Mcl-1/Noxa binding inhibitors, primary screen, biochemical, TR-FRET, 1536-well; inhibition, % at 21.7 µM; TR-FRET Mcl-1/Noxa peptide binding, 2 h; 1.5% of 220,000 active;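 active = compounds that cut the protein-peptide binding signal by more than 50% relative to plate controls in a single-dose test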;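 note: His-tagged Mcl-1 with rhodamine Noxa BH3 peptide and terbium anti-His antibody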
eIF4E 4G PPI = eIF4E–eIF4G protein interaction inhibitors, primary screen, biochemical, uHTS, TR-FRET, eIF4GI fragment | Eukaryotic translation initiation factor 4E (Mus musculus) + Eukaryotic translation … | TR-FRET eIF4E-eIF4GI(517-606) binding, 2 h | inhibition, % at 21.7 µM | 0.37% of 220,000 active;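 active = inhibition above about 30%, limit read from the data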
Target sequence (P63073 whole entry, looked up, the tested form may be a part): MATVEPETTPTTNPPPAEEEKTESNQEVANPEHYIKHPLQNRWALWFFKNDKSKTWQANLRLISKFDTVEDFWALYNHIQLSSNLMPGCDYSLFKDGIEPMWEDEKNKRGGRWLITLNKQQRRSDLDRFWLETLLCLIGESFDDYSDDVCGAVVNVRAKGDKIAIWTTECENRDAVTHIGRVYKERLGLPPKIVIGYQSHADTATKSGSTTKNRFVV
Target sequence (Q04637 whole entry, looked up, the tested form may be a part): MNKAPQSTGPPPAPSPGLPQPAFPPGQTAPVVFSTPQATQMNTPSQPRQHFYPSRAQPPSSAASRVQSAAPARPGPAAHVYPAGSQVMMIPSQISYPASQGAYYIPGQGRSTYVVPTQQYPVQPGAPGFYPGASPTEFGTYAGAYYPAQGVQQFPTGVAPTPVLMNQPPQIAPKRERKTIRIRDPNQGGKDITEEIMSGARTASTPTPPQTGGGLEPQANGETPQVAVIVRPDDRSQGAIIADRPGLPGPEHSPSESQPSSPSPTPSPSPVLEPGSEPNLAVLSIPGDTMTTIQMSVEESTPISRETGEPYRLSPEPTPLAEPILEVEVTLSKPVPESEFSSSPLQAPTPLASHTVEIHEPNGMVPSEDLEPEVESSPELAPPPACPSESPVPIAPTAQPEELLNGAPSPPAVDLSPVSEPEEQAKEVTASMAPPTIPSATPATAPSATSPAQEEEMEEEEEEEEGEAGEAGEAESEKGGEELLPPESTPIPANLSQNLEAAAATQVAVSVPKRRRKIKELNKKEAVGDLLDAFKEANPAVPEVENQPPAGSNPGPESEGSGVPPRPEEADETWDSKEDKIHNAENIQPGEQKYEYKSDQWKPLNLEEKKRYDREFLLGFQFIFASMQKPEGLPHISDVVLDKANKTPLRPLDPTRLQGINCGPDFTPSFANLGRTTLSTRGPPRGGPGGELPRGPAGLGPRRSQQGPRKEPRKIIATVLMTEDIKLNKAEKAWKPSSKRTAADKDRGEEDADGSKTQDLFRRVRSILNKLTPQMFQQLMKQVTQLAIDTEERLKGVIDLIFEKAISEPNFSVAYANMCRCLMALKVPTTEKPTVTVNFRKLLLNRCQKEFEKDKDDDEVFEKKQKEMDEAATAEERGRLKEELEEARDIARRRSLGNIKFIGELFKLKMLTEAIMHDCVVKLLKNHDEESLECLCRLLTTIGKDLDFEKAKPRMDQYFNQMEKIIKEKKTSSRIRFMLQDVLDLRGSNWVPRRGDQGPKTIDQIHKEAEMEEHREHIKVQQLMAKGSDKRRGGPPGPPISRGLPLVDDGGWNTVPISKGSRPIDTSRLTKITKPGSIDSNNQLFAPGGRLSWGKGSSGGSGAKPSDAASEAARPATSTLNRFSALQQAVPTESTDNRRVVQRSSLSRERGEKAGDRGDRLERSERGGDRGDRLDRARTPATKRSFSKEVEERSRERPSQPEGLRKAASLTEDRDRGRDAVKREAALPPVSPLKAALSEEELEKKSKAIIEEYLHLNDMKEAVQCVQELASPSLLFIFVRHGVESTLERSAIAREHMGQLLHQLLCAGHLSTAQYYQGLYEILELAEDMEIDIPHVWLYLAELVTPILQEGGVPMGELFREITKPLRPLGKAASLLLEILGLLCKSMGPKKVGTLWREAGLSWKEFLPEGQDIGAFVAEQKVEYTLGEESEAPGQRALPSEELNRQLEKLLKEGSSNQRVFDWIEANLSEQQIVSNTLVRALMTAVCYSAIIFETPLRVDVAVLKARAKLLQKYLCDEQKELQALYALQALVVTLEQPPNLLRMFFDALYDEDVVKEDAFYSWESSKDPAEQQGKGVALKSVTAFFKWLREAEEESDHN
Bim-Mcl-1 = inhibitors of Bim peptide binding to Mcl-1, primary screen, biochemical, bead-based flow cytometry, multiplex | AID 1009, 2008 | inhibition, % at 10 µM | Bim peptide-Mcl-1 binding | 0.1% of 190,000 active; in the data active = inhibition above about 40%
Mcl1-Bid inh = Mcl-1/Bid binding inhibitors, primary screen, biochemical, TR-FRET, 1536-well; Induced myeloid leukemia cell differentiation protein Mcl-1 (Homo sapiens), Q07820; 0.97% of 220,000 active; TR-FRET Mcl-1/Bid-Dy647 peptide binding; inhibition, % at 21.7 µM; AID 1021, 2008;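 active = compounds that cut the binding signal by more than half at the single screening dose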;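 note: His-tagged Mcl-1 with europium anti-His antibody binding Bid BH3 peptide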
Each line names hits and unclear results; the compound was inactive in the other large screens; [ ] = remark or other dose. Rows were chosen to be rich in hits. Some 2.6% of all compounds tested hit in one or more screens of this group.

CC1=CC(C#N)(C#N)C(C#N)(C#N)C(c2ccccc2)N1 (configuration not stated)	MCL1 BIM primary 151
CC(=O)Nc1ccc(NC(=O)c2ccccc2N(Cc2ccccc2)S(C)(=O)=O)cc1	none (no result: 14-3-3 Bad PPI, Mcl1 Noxa PPI, eIF4E 4G PPI, Bim-Mcl-1, Mcl1-Bid inh)
CCS(=O)(=O)N1CCC(C(=O)Oc2ccc(C)c(C)c2)CC1	none (no result: 14-3-3 Bad PPI, Mcl1 Noxa PPI, eIF4E 4G PPI, Bim-Mcl-1, Mcl1-Bid inh)
O=C1CCC(C(=O)N2CCSCC2)CN1Cc1cccc(C(F)(F)F)c1 (configuration not stated)	none (no result: 14-3-3 Bad PPI, Mcl1 Noxa PPI, eIF4E 4G PPI, Bim-Mcl-1, Mcl1-Bid inh)
O=C(N/C=C/c1ccco1)NCc1ccccc1	Mcl1 Noxa PPI 64
COc1cc(C(=O)Nc2ccc(N(C)C)cc2)c([N+](=O)[O-])cc1OC	Mcl1 Noxa PPI 69
Cc1c(OC(=O)c2ccc([N+](=O)[O-])cc2)c2c(c[n+]1C)COC(C)(C)OC2	eIF4E 4G PPI 41[fluorescence artefact?]
C#CCOCCOCCOCCNc1nc(N2CCN(C(=O)[C@H](Cc3cc4ccccc4[nH]3)n3cc(C(N)CC(C)C)nn3)CC2)nc(N2CCN(C(=O)[C@H](CCC(=O)O)n3cc(C(N)[C@H](C)CC)nn3)CC2)n1 (some centres not stated)	Mcl1-Bid inh 63
Cc1ccc2[nH]c(O)c(N=Nc3nc4ccccc4s3)c2c1	Mcl1 Noxa PPI 95, Mcl1-Bid inh 51 (no result: Bim-Mcl-1)
O=C(/C=N/O)Nc1ccc2sc3ccccc3c2c1	none (no result: Bim-Mcl-1)
COCCNC(=O)c1onc(CSc2ccc(F)c(F)c2)c1C(=O)O	14-3-3 Bad PPI 77
COc1ccccc1NC(=O)c1cc2cc(Br)ccc2cc1O	Mcl1 Noxa PPI 88.3 (no result: Bim-Mcl-1)
Cc1cc(/C=N/Nc2ccc([N+](=O)[O-])cn2)c(C)n1-c1ccc(C(=O)O)cc1	Mcl1 Noxa PPI 99, eIF4E 4G PPI 34, Mcl1-Bid inh 66
COc1nc(C)nc(NC(=O)NS(=O)(=O)c2ccc(C)cc2)n1	Mcl1 Noxa PPI 65
COC(=O)c1cc2sc(Cl)cc2n1CC(=O)Nc1ccc(OC)c(OC)c1OC	none
OCC[C@@H]1C[C@@H](O)[C@H](O)[C@@]2(OCCc3ccccc32)O1	none (no result: 14-3-3 Bad PPI, Mcl1 Noxa PPI, eIF4E 4G PPI, Bim-Mcl-1, Mcl1-Bid inh)
CC(C)Oc1ccc(CN2CCC(n3nccc3NC(=O)C3CC3)CC2)cc1	none (no result: 14-3-3 Bad PPI, Mcl1 Noxa PPI, eIF4E 4G PPI, Bim-Mcl-1, Mcl1-Bid inh)
CC1=C(C#N)C(=O)N(C2CCS(=O)(=O)C2)C(=O)/C1=C\c1ccco1 (configuration not stated)	MCL1 BIM primary 105, 14-3-3 Bad PPI 77, Mcl1 Noxa PPI 110, eIF4E 4G PPI 63, Mcl1-Bid inh 60 (no result: Bim-Mcl-1)
CC(=O)Nc1ccc(-c2ccc3nnc(C)n3n2)cc1	none
NC1=NC(=O)/C(=C/c2ccc(Br)cc2)S1	none (no result: 14-3-3 Bad PPI, Mcl1 Noxa PPI, eIF4E 4G PPI, Bim-Mcl-1, Mcl1-Bid inh)
COC(=O)c1cc(Br)ccc1NC(=O)Nc1ccccc1	Mcl1 Noxa PPI 73
COc1cc2cc3c(N)c(C(=O)Nc4sc(C)c(C)c4C#N)sc3nc2cc1OC	Mcl1 Noxa PPI 98, Mcl1-Bid inh 66
O=C(CCS(=O)(=O)c1ccccc1)N1CCN(c2ccc(F)cc2)CC1	none (no result: 14-3-3 Bad PPI, Mcl1 Noxa PPI, eIF4E 4G PPI, Bim-Mcl-1, Mcl1-Bid inh)
COCCNC(=O)c1onc(CSc2cc(C)ccc2C)c1C(=O)O	14-3-3 Bad PPI 78
CCOc1ccc2nc(N3C(=O)/C(=C/c4ccc(Cl)cc4)NC3=S)sc2c1	Mcl1 Noxa PPI 86, Mcl1-Bid inh 93 (no result: MCL1 BIM primary)
Cc1cccc(C)c1OCCOC(=O)c1n[nH]c2ccccc12	14-3-3 Bad PPI 89
c1ccc(Cn2ncc3c(N4CCCCC4)ncnc32)cc1	14-3-3 Bad PPI 74
CCCCN(C)C(=O)c1nc2ccccn2c1CN1CCC[C@H]1CO	none (no result: 14-3-3 Bad PPI, Mcl1 Noxa PPI, eIF4E 4G PPI, Bim-Mcl-1, Mcl1-Bid inh)
O=S(=O)(Nc1c(S(=O)(=O)c2ccccc2)c2nc3ccccc3nc2n1C1CCCCC1)c1ccccc1	Mcl1 Noxa PPI 55.2, Mcl1-Bid inh 57.2
CCCCCOCC1CC(C/C(C)=N/NC(N)=S)C(=O)O1 (configuration not stated)	none
C=CCN1C(=O)/C(=C2/Sc3ccc(OC)cc3N2C)SC1=Nc1cccc(O)c1	Mcl1 Noxa PPI 58, Mcl1-Bid inh 54
CCOC(=O)c1c(C)[nH]c(C2=NNC(=NC3CC3)SC2)c1C	Mcl1 Noxa PPI 64
Cc1ccc(Cl)cc1NC(=O)COC(=O)c1ccc(COc2ccc3c(C)cc(=O)oc3c2)cc1	14-3-3 Bad PPI 78, Mcl1-Bid inh 57
CN(C)CCN1C(=O)C(=O)/C(=C(/O)c2ccc(S(=O)(=O)N3CCOCC3)cc2)C1c1ccc(F)cc1 (configuration not stated)	none (no result: 14-3-3 Bad PPI, Mcl1 Noxa PPI, eIF4E 4G PPI, Bim-Mcl-1, Mcl1-Bid inh)
O=C1ON=C(c2ccc(Cl)cc2)/C1=C/c1ccc(O)cc1	Mcl1 Noxa PPI 66
COc1cccc(/C=N/NC(=O)NC2CCCCC2)c1O	none (no result: Bim-Mcl-1)
Cc1ccc(NC(=O)CN(C)C(=O)Nc2ccc(C)cc2)cc1	none (no result: 14-3-3 Bad PPI, Mcl1 Noxa PPI, eIF4E 4G PPI, Bim-Mcl-1, Mcl1-Bid inh)
Cc1ccc(NC(C)C(=O)N/N=C/c2c[nH]c3ccccc23)cc1 (configuration not stated)	Mcl1 Noxa PPI 54
C=CCn1c(=O)[nH]c2cc(C(=O)N3CC=C(c4ccccc4)CC3)ccc2c1=O	none
Cc1ccc(C)n1-c1cccc(C(=O)Nc2ccccc2)c1	none (no result: Bim-Mcl-1)
CC(C)COC(=O)/C(C#N)=C/c1cn(Cc2ccccc2)c2ccccc12	Bim-Mcl-1 40
C/C(=N\N=C(N)N)c1cccc(Cl)c1	none
Cc1cccc(C)c1NC(=O)C1CCCN1C(=O)NCc1ccccc1 (configuration not stated)	none (no result: 14-3-3 Bad PPI, Mcl1 Noxa PPI, eIF4E 4G PPI, Bim-Mcl-1, Mcl1-Bid inh)

Screening results: PubChem, several laboratories
